Compound activity: PubChem BioAssay, National Center for Advancing Translational Sciences (NCATS)
Most compounds without a hit are left out; they make up all but 8% or so of the library.
FMDV inh: blocks foot and mouth disease virus. FMDV antiviral cell-based qHTS. Potency, µM (series often up to 57.9 µM), usual class: inhibitors. 1.2% of 410,000 active. AID 1159524; calls by dose curve; tested in HEK293T cells; further: read-out not given here; nearly all actives have a fitted effect of over 45% in size
HCMV inh: blocks human cytomegalovirus replication; HFF cells, HCMV-luciferase reporter, 72 h; stronger effect = lower value; activity change, negative = inhibition, % at 57.5 µM; 4.5% of 410,000 active; in the data active means activity change below about -60%; inconclusive means no clear call, values can overlap the other calls; inactive means above about -39%
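Two-dose cell screen: HFF monolayers treated with compounds and infected with luciferase-expressing HCMV at 1 PFU/cell, 72 h at 37C, then lysed for luciferase measurement.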
MARV entry inh: inhibitors of Marburg virus binding or cell entry; Marburg virus pseudotyped entry inhibition, cell reporter; Potency, µM (highest dose often 37.8 µM), actives largely listed as inhibitors; 1.8% of 300,000 active; calls by dose curve; tested in HEK293 cells
Lassa entry inh: Lassa virus entry inhibition; Lassa virus pseudotype entry inhibition, cell reporter; Potency, µM (series often up to 37.9 µM), usual class: inhibitors; 1.2% of 300,000 active; calls by dose curve; tested in HEK293 cells; further: nearly all actives have a fitted effect of over 50% in size
SARS PLpro yeast: blocks SARS-CoV papain-like protease in a yeast assay; S. cerevisiae expressing SARS-CoV PLpro, growth rescue; Potency, µM (titrated, usually from 32.9 µM), hits mostly activators; 0.19% of 330,000 active; calls by dose curve; further: nearly all actives have a fitted effect of over 55% in size
HCV inhibitor: inhibitors of hepatitis C virus infection. Huh7.5.1 HCVcc-Cre infection, luciferase reporter, 44 h. Potency, µM (doses to about 41.8 µM), usual class: inhibitors. 3.4% of 340,000 active. AID 651820; active means well fitted inhibition curve with a large enough effect; inconclusive means small, poorly fitted or top-dose-only effect, or another doubt; inactive means no such curve, though single readings can be large or run the other way
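Infectious HCVcc-Cre (~0.5 moi) was added to cells just after compound, with cells seeded 4 h earlier at 1,000 per well. Luciferase activity after 44 h culture reported infection; substrate was incubated 15 min at room temperature before reading.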
Large screens that a line does not name were inactive.

Cc1occc1C(=O)N/N=C/C(Br)=C\c1ccccc1	FMDV inh inconclusive, MARV entry inh inconclusive, Lassa entry inh 13µM, HCV inhibitor inconclusive
Cc1noc(C)c1S(=O)(=O)N(C)C[C@H]1Oc2ccc(NC(=O)Cc3ccccc3)cc2C(=O)N([C@H](C)CO)C[C@@H]1C	none (no result: MARV entry inh, Lassa entry inh)
CC(Oc1ccc(Cl)cc1Cl)C(=O)Nc1ccc2oc(-c3ccncc3)nc2c1 (stereo not drawn)	FMDV inh inconclusive, HCMV inh -73.6, MARV entry inh 2.06µM, Lassa entry inh inconclusive, HCV inhibitor 7.08µM
Cc1c(Cl)cccc1-n1c(SCC(=O)N2CCC(C(=O)O)CC2)nnc1-c1ccncc1	none (no result: MARV entry inh, Lassa entry inh)
CCOC(=O)c1c(C)oc2nc(C)nc(NCc3ccc(OC)cc3)c12	none (no result: MARV entry inh, SARS PLpro yeast, HCV inhibitor)
COc1ccc(-c2cc(C(F)(F)F)nc(N3CCOCC3)n2)cc1OC	HCV inhibitor 3.2µM
COc1ccccc1CNC(=O)CSC1=NCCS1	HCMV inh -61
COc1ccc(C(=O)NNC(=O)c2cccc(S(=O)(=O)N3CCOCC3)c2)cc1	none
CCOc1ccccc1NC(=O)/C=C/c1ccc(S(=O)(=O)N2CCOCC2)cc1	Lassa entry inh inconclusive, HCV inhibitor 10µM
Cc1ccc(S(=O)(=O)N2CCCCC2)cc1NC(=O)C1COc2ccccc2O1 (stereo not drawn)	FMDV inh inconclusive (no result: MARV entry inh, Lassa entry inh, SARS PLpro yeast, HCV inhibitor)
CC(=O)CSc1nc2c(c(=O)[nH]c(=O)n2C)n1CCCc1ccccc1	HCV inhibitor inconclusive
CN(C)CCCCOc1ccc(Br)cc1Cl	MARV entry inh inconclusive, HCV inhibitor 10µM
Cc1ccc(C(C)C)cc1OCC(=O)NNC(=O)Nc1ccccc1	none
COc1cc(C2c3cc4c(cc3C(OC3OC5COC(C)O[C@@H]5C(O)C3O)C3COC(=O)C23)OCO4)cc(OC)c1O (stereo partly drawn)	none (no result: HCMV inh, MARV entry inh, Lassa entry inh, SARS PLpro yeast, HCV inhibitor)
CC(NC(=S)NCc1ccc(F)cc1)C12CC3CC(CC(C3)C1)C2 (stereo not drawn)	HCMV inh -85, MARV entry inh inconclusive, Lassa entry inh inconclusive
COc1ccc(O)c(/C=N/Nc2nc(C)cc(-c3ccccc3)n2)c1	MARV entry inh inconclusive, HCV inhibitor 4µM (no result: SARS PLpro yeast)
Cc1cc(C(=O)COc2cccnc2[N+](=O)[O-])c(C)n1-c1ccccc1	HCMV inh -99, MARV entry inh inconclusive, Lassa entry inh 4.6µM
CCc1nc2c(c(=O)c3ccccc3n2C)c(=O)n1C1CCCCCC1	HCMV inh -63, Lassa entry inh inconclusive, HCV inhibitor inconclusive
COc1ccccc1-n1c(SCC(=O)Nc2ccc(Br)cc2)nc(O)cc1=O	none
CC(=O)c1cccc(NS(=O)(=O)c2ccc(C(=O)Nc3ccccc3)cc2)c1	HCMV inh -76, MARV entry inh inconclusive, Lassa entry inh inconclusive, HCV inhibitor 4.5µM
C=CCn1c(SCCOc2ccccc2)nnc1C(C)NC(=O)c1ccccc1 (stereo not drawn)	none
Cc1ccc(CSc2nnc(SCC(=O)N/N=C/C=C/c3ccco3)s2)cc1	HCMV inh -61, MARV entry inh inconclusive, Lassa entry inh inconclusive
CCCCN(C)CCNC(=O)c1ccc(Cn2c(=S)[nH]c3ccc(Br)cc3c2=O)cc1	MARV entry inh inconclusive, HCV inhibitor 11µM
O=C(C1CCN(S(=O)(=O)c2ccccc2)CC1)N1CCOCC1	none
O=C(NCCCN1CCCC1=O)c1ccc(Cl)c(S(=O)(=O)N2CCCCC2)c1	none (no result: MARV entry inh, Lassa entry inh)
COc1ccc(-c2cc(=O)c3cccc(CC(=O)O)c3o2)cc1	none (no result: FMDV inh, MARV entry inh, Lassa entry inh, SARS PLpro yeast, HCV inhibitor)
COc1cc(C2C(C#N)=C(N)N(Nc3ccccc3)C3=C2C(=O)CC(C)(C)C3)ccc1OCc1ccccc1 (stereo not drawn)	MARV entry inh inconclusive, Lassa entry inh inconclusive, HCV inhibitor inconclusive
O=C(NCCCN1CCOCC1)c1ccc(CSc2ccc(Cl)cc2)cc1	HCMV inh -70, MARV entry inh inconclusive, HCV inhibitor inconclusive
Cc1nn(-c2ccccc2)c(Cl)c1/C=N/Nc1ccc(Cl)c(C(=O)O)c1	FMDV inh 10µM, MARV entry inh 2µM, Lassa entry inh inconclusive
S=C(NCc1ccccc1)N1CCN(Cc2ccc3c(c2)OCO3)CC1	MARV entry inh inconclusive
CCCCC1=C([O-])C2N=CC=CC2=[N+](c2ccccn2)C1=O (stereo not drawn)	none
CC(C)(C)C(=O)Cn1ncc(N2CCCC2)c(Br)c1=O	MARV entry inh inconclusive
O=C(Cn1cc([N+](=O)[O-])ccc1=O)NCC(=O)Nc1ccc(F)c(F)c1F	none
CCN(CC)c1ccc(NC2CC(=O)N(CCc3ccc(OC)cc3)C2=O)cc1 (stereo not drawn)	none
Cc1cc(-c2cc(-c3ccccc3)on2)nc(NCC2CC2)n1	HCV inhibitor inconclusive (no result: MARV entry inh, Lassa entry inh)
NC(=O)c1nsc(C(=O)N(c2ccccc2)C(C(=O)NCc2ccc(F)cc2)c2ccc(O)cc2)c1N (stereo not drawn)	MARV entry inh inconclusive, Lassa entry inh 2.24µM, HCV inhibitor inconclusive
CCN(CCO)c1ncnc2c1sc1nc(CC(C)C)c3c(c12)CC(C)(C)OC3	HCV inhibitor 14µM
CN(C)c1cccc(C(=O)NN2C(=O)NC3(CCCCC3)C2=O)c1	MARV entry inh inconclusive
CC(C)(C)C1CCC(OC(=O)C[N+]2(C)CCCCC2)CC1 (stereo not drawn)	HCMV inh -62
CCc1ccc(NS(=O)(=O)c2ccc3oc(=O)ccc3c2)cc1	HCMV inh -66, MARV entry inh inconclusive
Cc1cc(N2CCOCC2)nc2ccc(NC(=O)CCC(=O)N3CCN(c4ccccc4F)CC3)cc12	MARV entry inh inconclusive, Lassa entry inh inconclusive, HCV inhibitor 22.4µM
CC(C)C(=O)NC(=S)Nc1ccc(S(=O)(=O)N(C)Cc2ccccc2)cc1	MARV entry inh inconclusive, Lassa entry inh inconclusive, HCV inhibitor inconclusive (no result: SARS PLpro yeast)
NC(=O)c1ccccc1NC(=O)CN1CCCCCC1	Lassa entry inh inconclusive
CC1(C(=O)Nc2cccc(OC(F)(F)F)c2)Cc2c(-c3ccc4c(c3)OCO4)ccnc2O1 (stereo not drawn)	HCMV inh -60 (no result: MARV entry inh, Lassa entry inh, SARS PLpro yeast, HCV inhibitor)
Cc1cc(-n2c(C)cc(C(=O)COc3ccc(F)c(F)c3)c2C)no1	HCV inhibitor 10µM (no result: HCMV inh, MARV entry inh, Lassa entry inh)
CCOC(=O)c1ccc(N2C(=O)c3[nH]nc(-c4ccc(OC)cc4)c3C2c2ccc(C)cc2)cc1 (stereo not drawn)	HCMV inh -83, MARV entry inh inconclusive, Lassa entry inh inconclusive (no result: SARS PLpro yeast, HCV inhibitor)
O=C(O)c1cccc(NS(=O)(=O)c2ccc(-c3ccc(S(=O)(=O)Nc4cccc(C(=O)O)c4)cc3)cc2)c1	HCMV inh -72 (no result: MARV entry inh, Lassa entry inh)
COc1ccc(C(=O)CC(=O)C(=O)Nc2ccc(C)cc2Cl)cc1	MARV entry inh inconclusive, Lassa entry inh inconclusive, HCV inhibitor 10µM
CC(=O)N1CCN(c2csc3ccc(Br)cc3c2=O)CC1	none (no result: MARV entry inh, SARS PLpro yeast, HCV inhibitor)
Cc1ccc(NC(=O)c2nc[nH]c2C(=O)N2CCc3ccccc3C2)cc1	HCMV inh -75 (no result: MARV entry inh, Lassa entry inh)
COC(=O)c1ccc(CN2CCC3(CCC(CNC(=O)c4ccco4)O3)CC2)cc1 (stereo not drawn)	none (no result: HCMV inh, MARV entry inh, Lassa entry inh, SARS PLpro yeast, HCV inhibitor)
Oc1ccc(-c2n[nH]c(C(F)(F)F)c2-c2ccccc2)c(O)c1	FMDV inh 20µM, HCMV inh -81.7, MARV entry inh inconclusive, Lassa entry inh inconclusive, HCV inhibitor 5.62µM
COc1cc(CN2CCCC(c3nc(-c4ccncc4)ncc3-c3ccccc3)C2)ccc1O (stereo not drawn)	none (no result: HCMV inh, MARV entry inh, Lassa entry inh, SARS PLpro yeast, HCV inhibitor)
